Molecules are shown by their SMILES. “And” between values parts separate entries of the source, which are not always exact repeats. Equal values may be shown once. Compounds without any hit were thinned out: in the full panel of roughly 79,000, 15% have a hit. A number with no mark means an inactive call. No stated cut-off is given here; in the data, active means growth inhibition above about 70%; inactive means the rest.

This assay can be described thus: NCI Yeast Anticancer Drug Screen. Data for the sgs1 mgt1 strain (AID 161).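 Further: 0% = growth of cultures given vehicle only.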 The settings on record: S. cerevisiae sgs1 mgt1 strain, hits give high values; at 50.0 µM unless noted. In outline:
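Compounds are added to genetically altered yeast, and growth is compared with cultures given vehicle alone to give percent inhibition.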
Regarding `Clc1cccc(Cl)c1C1SCc2nc3cc4ccccc4cc3n21` (centres undefined), the growth inhibition is 24.9%.
Under `COc1ccc(C(=O)/C=C/N)c(OC)c1` stands 5.45%; under `O=C1N=C2Sc3ccc4ccccc4c3N2C1=O`, 24.1%; under `COC1C(O)C(n2ncc3c(SC)nc(SC)nc32)OC1C(O)CO` (centres undefined), -16.2%.
For `CCNC(=O)CCCC(=O)OC`, the growth inhibition is 18.9%.
Then `Cc1ccc2nc(=O)c3cccnc3n2c1`, with 29.9%; and `S=C(Nc1ccc2c(c1)oc1ccccc12)c1cccs1`, with -36.2%.
For `O=C1C(N2CCCCC2)=C(c2ccccc2)c2ccccc21`, the growth inhibition was -3.6%.
Turning to `CCOC(=O)CNC(=O)SCc1ccccc1`, the growth inhibition was -5.95%.
Then `OCCN1CCCCCCC1`, with -4.6% and 0.65%; and `Cc1cc(C(=O)O)c(C(=O)O)c(Cl)n1`, with 0.45%; and `CC(=O)N(C(=O)CC(=O)NNCc1ccccc1Cl)c1ccc(Cl)cc1`, with -19.6%.
Then `NC(=O)c1ccc(-c2csc(=S)[nH]2)s1`, with -15.5%.
In the case of `O=C1CCC(=O)N1N1C(=O)CCC1=O`, the growth inhibition is -10.4%.
Then `O=[N+]([O-])c1ccc(-n2nnc(C3=NCCCN3)c2-c2ccc(Cl)cc2)cc1`, with -5.75%; and `Clc1nc(-c2ccccc2)ns1`, with -12.7%.
For `CC1(C)SC(c2ccccc2)SC(c2ccccc2)S1` (centres undefined), the growth inhibition is -3.3%.
On to `CS(=O)(=O)Nc1c(-c2ccccc2)oc2ccccc2c1=O`, for which the growth inhibition was -6.5%.
Under `COc1cc(CNc2ccccc2)ccc1O` stands -16.9%; under `CC(=O)Oc1cccc2c1C(=O)c1c(OC(C)=O)cc(C)cc1C2=O`, 1.85%; under `CC(C)C1Oc2ccc(Br)cc2C1O` (centres undefined), 2.25%.
Under `NC(=S)/N=C(/c1nc2ccc(Cl)cc2[nH]c1=O)C(O)c1ccccc1Cl` (centres undefined) stands -20.2%.
Under `CC1=CP(=O)(c2ccccc2)CC1` (centres undefined) (tested in a mixture with another compound) stands 6.2%; under `CC(=O)c1ccc(Cl)cc1Cl`, -3.7%; under `CCOC(=O)CSc1nc(-c2ccccc2)c(C#N)c(=O)[nH]1`, -5.4%.
On to `CN1CCC(O)CC1`, for which the growth inhibition was -11.3%.
`O=C(Cc1nc2ccccc2s1)C(=O)Nc1cccc(C(F)(F)F)c1`: the growth inhibition was -10.7%.
As for `CCC1=CCN(c2ccccn2)OC1c1ccc(OC)cc1` (centres undefined), the growth inhibition is 49.2%.
Then `CCOC(=O)c1cccc(N)c1C(=O)OCCN(CC)CC`, with -3.75%; and `CC(=O)Oc1c(I)cc(Cc2nc(C)oc2C)cc1I`, with 6.5%.
Under `NC1N=Nc2ccccc21` (centres undefined) stands 13.3%.
Turning to `Cc1cc(N(CCC#N)CCC#N)ccc1/C=N/NC(=O)c1ccccc1`, the growth inhibition was -10.1%.
On to `CC/C(=N/NC(N)=O)c1ccc(C)cc1`, for which the growth inhibition is -10.2%.
Under `CC[O-].CC[O-].CN(C)c1ccc([O-])cc1.CN(C)c1ccc([O-])cc1.[Ti+4]` stands 2.2%; under `CC(=O)OCC(C)(O)C#N` (centres undefined), 11.3%.
Under `CC(=NCCCCN=C(C)c1cc(O)cc(Br)c1O)c1cc(O)cc(Br)c1O.[Co]` stands 12.3%.
Under `O=C1c2ccccc2C(=O)N1c1ccc(OCCN2CCCCC2)cc1` stands 7.45%.
Consider `CCOc1c(N=Nc2ccc(Cl)cc2Cl)c(C)nn1C(=S)SC`, for which the growth inhibition is 25.9%.
For `NC(=O)C1CC1`, the growth inhibition is -9.7%.

(Values after PubChem BioAssay (NCI).)
